Experimental data reported in PMC5540273 (PLoS ONE, 2017).
Like-named read-outs stand apart in the source and are kept apart here.

What was measured:
Settings in all cases: n = 1
[1] = test system: STK16
[2] = test system: STK33
[3] = test system: STK35
[4] = test system: STK36
[5] = test system: STK39
[6] = test system: SYK
[7] = test system: SgK110
[8] = test system: T1, TAK1
T1 construct: gene MAP3K7

[9] = test system: TAOK1
[10] = test system: TAOK2
[11] = test system: TAOK3
[12] = test system: TBK1
[13] = test system: TEC
[14] = test system: TESK1
[15] = test system: TGFBR1
[16] = test system: TGFBR2
[17] = test system: TIE1
[18] = test system: T2, TIE2
T2 construct: gene TEK

[19] = test system: TLK1
[20] = test system: TLK2
[21] = concentration: 1 μM, replicates: in singlicate
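Also: KINOMEscan kinase panel screen.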

SMILES: Cl.O=C(Nc1cccc(-c2nn3ncccc3c2-c2ccnc(Nc3cccnc3)n2)c1)c1c(F)cccc1F [GSK312879]
- %Inh [1, 21]: 3%
- %Inh [2, 21]: 0%
- %Inh [3, 21]: 0%
- %Inh [4, 21]: 96.7%
- %Inh [5, 21]: 17%
- %Inh [6, 21]: 3%
- %Inh [7, 21]: 0%
- %Inh [8, 21]: 0%
- %Inh [9, 21]: 5%
- %Inh [10, 21]: 0%
- %Inh [11, 21]: 7%
- %Inh [12, 21]: 0%
- %Inh [13, 21]: 13%
- %Inh [14, 21]: 0%
- %Inh [15, 21]: 0%
- %Inh [16, 21]: 0%
- %Inh [17, 21]: 34%
- %Inh [18, 21]: 1%
- %Inh [19, 21]: 0%
- %Inh [20, 21]: 0%

SMILES: Cc1ccc(NC(=O)Nc2cccc(C(F)(F)F)c2)cc1 [GSK955403]
- %Inh ([1]; 1 µM): 30%
- %Inh ([2]; 1 µM): 0%
- %Inh ([3]; 1 µM): 0%
- %Inh ([4]; 1 µM): 10%
- %Inh ([5]; 1 µM): 3%
- %Inh ([6]; 1 µM): 19%
- %Inh ([7]; 1 µM): 0%
- %Inh ([8]; 1 µM): 13%
- %Inh ([9]; 1 µM): 0%
- %Inh ([10]; 1 µM): 0%
- %Inh ([11]; 1 µM): 0%
- %Inh ([12]; 1 µM): 33%
- %Inh ([13]; 1 µM): 7%
- %Inh ([14]; 1 µM): 36%
- %Inh ([15]; 1 µM): 6%
- %Inh ([16]; 1 µM): 0%
- %Inh ([17]; 1 µM): 13%
- %Inh ([18]; 1 µM): 38%
- %Inh ([19]; 1 µM): 20%
- %Inh ([20]; 1 µM): 3%

SMILES: COc1cccc(-c2cc(-c3c[nH]nc3-c3ccccn3)ccn2)c1 [GW680338]
- %Inh [1, 21]: 8%
- %Inh [2, 21]: 0%
- %Inh [3, 21]: 0%
- %Inh [4, 21]: 25%
- %Inh [5, 21]: 13%
- %Inh [6, 21]: 17%
- %Inh [7, 21]: 17%
- %Inh [8, 21]: 0%
- %Inh [9, 21]: 0%
- %Inh [10, 21]: 0%
- %Inh [11, 21]: 0%
- %Inh [12, 21]: 0%
- %Inh [13, 21]: 0%
- %Inh [14, 21]: 15%
- %Inh ([15]; 1 µM): 54%
- %Inh [16, 21]: 32%
- %Inh [17, 21]: 0%
- %Inh [18, 21]: 0%
- %Inh [19, 21]: 0%
- %Inh [20, 21]: 0%

SMILES: COc1cc2nccc(Nc3ccc(NC(=O)c4ccc(C)cc4)c(O)c3)c2cc1OC.Cl [GW440132]
- %Inh [1, 21]: 0%
- %Inh [2, 21]: 7%
- %Inh [3, 21]: 0%
- %Inh [4, 21]: 0%
- %Inh [5, 21]: 0%
- %Inh [6, 21]: 38%
- %Inh [7, 21]: 0%
- %Inh [8, 21]: 0%
- %Inh [9, 21]: 0%
- %Inh [10, 21]: 0%
- %Inh [11, 21]: 0%
- %Inh [12, 21]: 0%
- %Inh [13, 21]: 3%
- %Inh [14, 21]: 25%
- %Inh [15, 21]: 0%
- %Inh [16, 21]: 0%
- %Inh [17, 21]: 6%
- %Inh [18, 21]: 0%
- %Inh [19, 21]: 0%
- %Inh [20, 21]: 0%

SMILES: Cc1nnc(-c2ccc3occ(-c4ccc(S(C)=O)cc4)c3c2)[nH]1 (centres unmarked)
- %Inh [1, 21]: 11%
- %Inh [2, 21]: 0%
- %Inh [3, 21]: 22%
- %Inh [4, 21]: 3%
- %Inh [5, 21]: 0%
- %Inh [6, 21]: 0%
- %Inh [7, 21]: 0%
- %Inh [8, 21]: 7%
- %Inh [9, 21]: 0%
- %Inh [10, 21]: 0%
- %Inh [11, 21]: 0%
- %Inh [12, 21]: 0%
- %Inh [13, 21]: 13%
- %Inh [14, 21]: 2%
- %Inh [15, 21]: 10%
- %Inh [16, 21]: 0%
- %Inh [17, 21]: 0%
- %Inh [18, 21]: 5%
- %Inh [19, 21]: 14%
- %Inh [20, 21]: 0%

SMILES: COc1ccccc1CNC(=O)c1cc(C(=O)c2ccccc2C)c[nH]1 [GSK364507]
- %Inh [1, 21]: 11%
- %Inh [2, 21]: 0%
- %Inh [3, 21]: 0%
- %Inh [4, 21]: 0%
- %Inh [5, 21]: 14%
- %Inh [6, 21]: 16%
- %Inh [7, 21]: 0%
- %Inh [8, 21]: 0%
- %Inh [9, 21]: 0%
- %Inh [10, 21]: 0%
- %Inh [11, 21]: 0%
- %Inh [12, 21]: 19%
- %Inh [13, 21]: 0%
- %Inh [14, 21]: 36%
- %Inh [15, 21]: 9%
- %Inh [16, 21]: 0%
- %Inh [17, 21]: 0%
- %Inh [18, 21]: 0%
- %Inh [19, 21]: 0%
- %Inh [20, 21]: 0%

SMILES: COc1ccc(C2=C(Nc3cccc(C(=O)O)c3)C(=O)NC2=O)cc1 [SB-390765]
- %Inh [1, 21]: 10%
- %Inh [2, 21]: 0%
- %Inh [3, 21]: 13%
- %Inh [4, 21]: 22%
- %Inh [5, 21]: 0%
- %Inh [6, 21]: 25%
- %Inh [7, 21]: 0%
- %Inh [8, 21]: 21%
- %Inh [9, 21]: 28%
- %Inh [10, 21]: 28%
- %Inh [11, 21]: 23%
- %Inh [12, 21]: 11%
- %Inh [13, 21]: 10%
- %Inh [14, 21]: 12%
- %Inh [15, 21]: 1%
- %Inh [16, 21]: 0%
- %Inh [17, 21]: 7%
- %Inh [18, 21]: 21%
- %Inh [19, 21]: 1%
- %Inh [20, 21]: 0%

SMILES: NC(=O)c1nnc2ccccc2c1N
- %Inh [1, 21]: 2%
- %Inh [2, 21]: 11%
- %Inh [3, 21]: 10%
- %Inh [4, 21]: 0%
- %Inh [5, 21]: 27%
- %Inh [6, 21]: 1%
- %Inh [7, 21]: 0%
- %Inh [8, 21]: 19%
- %Inh [9, 21]: 20%
- %Inh [10, 21]: 28%
- %Inh [11, 21]: 3%
- %Inh [12, 21]: 40%
- %Inh [13, 21]: 0%
- %Inh [14, 21]: 6%
- %Inh [15, 21]: 1%
- %Inh [16, 21]: 0%
- %Inh [17, 21]: 14%
- %Inh [18, 21]: 98.7%
- %Inh [19, 21]: 14%
- %Inh [20, 21]: 0%

SMILES: CS(=O)(=O)c1ccc(-c2c(-c3ncn[nH]3)sc(N3CCOCC3)c2C#N)cc1
- %Inh [1, 21]: 7%
- %Inh [2, 21]: 0%
- %Inh [3, 21]: 0%
- %Inh [4, 21]: 1%
- %Inh [5, 21]: 0%
- %Inh [6, 21]: 23%
- %Inh [7, 21]: 15%
- %Inh [8, 21]: 33%
- %Inh [9, 21]: 0%
- %Inh [10, 21]: 0%
- %Inh [11, 21]: 0%
- %Inh [12, 21]: 14%
- %Inh [13, 21]: 9%
- %Inh [14, 21]: 0%
- %Inh [15, 21]: 12%
- %Inh [16, 21]: 10%
- %Inh [17, 21]: 11%
- %Inh [18, 21]: 9%
- %Inh [19, 21]: 5%
- %Inh [20, 21]: 0%

SMILES: Cl.Oc1ccc(-c2nc(-c3ccccc3)[nH]c2-c2ccncc2)cc1 [SB-428218]
- %Inh [1, 21]: 16%
- %Inh [2, 21]: 0%
- %Inh [3, 21]: 0%
- %Inh [4, 21]: 0%
- %Inh [5, 21]: 0%
- %Inh [6, 21]: 24%
- %Inh [7, 21]: 0%
- %Inh [8, 21]: 0%
- %Inh [9, 21]: 0%
- %Inh [10, 21]: 0%
- %Inh [11, 21]: 0%
- %Inh [12, 21]: 18%
- %Inh [13, 21]: 0%
- %Inh [14, 21]: 36%
- %Inh [15, 21]: 60%
- %Inh [16, 21]: 7%
- %Inh [17, 21]: 0%
- %Inh [18, 21]: 0%
- %Inh [19, 21]: 0%
- %Inh [20, 21]: 0%
